Test results: PubChem BioAssay (NCI)
This is part of a sample that, as a whole, favours compounds with a hit. Of some 83,000 tested, about 20% had one in any assay.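 Growth was measured after 48 h exposure to one concentration of compound in 96-well plates. Values under 10 count as active.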 Calls of active or inactive are those of the source.

Experiments:
Assay in all cases: NCI-60 one-dose screen, 48 h (100 = growth as untreated, 0 = no growth, -100 = all killed)
Conditions in all cases: 10 µM
[1] = test system: 786-0 renal
[2] = test system: MALME-3M melanoma
[3] = test system: EKVX NSCLC
[4] = test system: SN12C renal
[5] = test system: TK-10 renal
[6] = test system: ACHN renal
[7] = test system: A498 renal
[8] = test system: CCRF-CEM leukemia
[9] = test system: RPMI-8226 leukemia
[10] = test system: OVCAR-5 ovarian
[11] = test system: OVCAR-4 ovarian
[12] = test system: IGROV1 ovarian
[13] = test system: OVCAR-3 ovarian
[14] = test system: NCI/ADR-RES ovarian
[15] = test system: BT-549 breast
[16] = test system: MDA-MB-435 melanoma
[17] = test system: MCF7 breast
[18] = test system: HCT-116 colon
[19] = test system: HCC-2998 colon
[20] = test system: KM12 colon

Measured: growth

COc1cc2cc(C(=O)N3C[C@@H](CCl)c4c3cc(OC(=O)N3CCN(C)[C@@H]5CSSC[C@@H]53)c3ccccc43)[nH]c2c(OC)c1OC
inactive: [5] 13.8%
active: [1] -9.47% | [2] -70.3% | [3] -56.1% | [4] -44.6% | [6] -41.3% | [7] -22.4% | [8] -25.1% | [9] -20.4% | [10] -6.69% | [11] -6.86% | [12] 7.55% | [13] -15.8% | [14] -22.2% | [15] -82.6% | [16] -86.8% | [17] -8.94% | [18] 5.27% | [19] -53.8% | [20] 0.977%

O=C(/C=C/c1ccccc1)c1nc2ccccc2n1Cc1ccc(Br)cc1
inactive: [7] 51% | [11] 27%
active: [1] -89.8% | [2] -64.7% | [3] -89.2% | [4] -58.7% | [5] -47.9% | [6] -74.5% | [8] -7.81% | [9] -23.1% | [10] -62.3% | [12] -57.8% | [13] -72.5% | [14] -37.4% | [15] -69.8% | [16] -27.9% | [17] -48.7% | [18] -88.1% | [19] -97.3% | [20] -32.5%

Cc1ccc2[nH]c(=S)n(-c3ccc(F)cc3)c(=O)c2c1
inactive: [1] 91.4% | [2] 96.4% | [3] 95.1% | [4] 92.2% | [5] 102% | [6] 101% | [7] 98.3% | [8] 86.3% | [9] 91.5% | [10] 106% | [11] 104% | [12] 106% | [13] 114% | [14] 103% | [15] 93.7% | [16] 104% | [17] 95% | [18] 96.3% | [19] 111% | [20] 103%

CC[C@]12C=CCN3CC[C@@]4(c5ccc(OC)cc5N(C)[C@H]4[C@@](O)(C(=O)OC)[C@@H]1OC(=O)CCCC[P+](C1CCCCC1)(C1CCCCC1)C1CCCCC1)[C@@H]32
inactive: [3] 13.2% | [6] 18.7% | [11] 12.4% | [14] 96.7%
active: [1] -36% | [2] -95.9% | [4] -57.9% | [5] -64.1% | [7] -0.0449% | [8] -60.2% | [9] -45% | [10] 5.84% | [12] -84.7% | [13] -60.3% | [15] -97.4% | [16] -90.5% | [17] -64.2% | [18] 4.69% | [19] -87.8% | [20] -71.1%

O=C(/C=C/c1cccc(Br)c1)c1nc2ccccc2n1Cc1ccc(F)cc1
inactive: [1] 12.5% | [2] 50.5% | [3] 20.1% | [4] 47.3% | [5] 80.2% | [6] 40.7% | [7] 116% | [10] 53.7% | [11] 54.8% | [12] 40.4% | [13] 22.1% | [15] 12.5% | [16] 11.6% | [19] 25% | [20] 41.4%
active: [8] -18.8% | [9] -24.7% | [14] 8.54% | [17] 8.41% | [18] -41.1%

CC(=C\C(=O)Oc1ccc2c3c1OC1C(O)CCC4(O)C(C2)N(CC2CCC2)CCC314)/C=C1\CCCc2ccccc21 (centres undefined)
inactive: [1] 45.1% | [2] 34.6% | [3] 49.7% | [4] 60.9% | [5] 65.2% | [6] 84.9% | [7] 125% | [9] 30.1% | [10] 72.1% | [11] 55.6% | [12] 67.1% | [13] 77.2% | [14] 63.8% | [15] 58.7% | [16] 61.8% | [17] 35.3% | [18] 28.6% | [19] 31.2% | [20] 40.5%

CCOC(=O)C1=C(Nc2ccccc2)C(=O)OC12C(=O)Nc1ccccc12 (centres undefined)
inactive: [1] 108% | [2] 102% | [3] 95.2% | [4] 110% | [5] 137% | [6] 107% | [7] 120% | [8] 93.9% | [9] 104% | [10] 103% | [11] 107% | [12] 102% | [13] 104% | [14] 107% | [15] 103% | [16] 108% | [17] 95.6% | [18] 109% | [19] 115% | [20] 105%

CCC[Se]C(=O)c1ccc(C(=O)[Se]CCC)s1
active: [1] 2.15% | [2] -82.4% | [3] -79.7% | [4] -75% | [5] -79.8% | [6] -63.3% | [7] -64.9% | [9] -5.8% | [10] -35.6% | [12] -67.3% | [13] -47.6% | [14] -53.9% | [15] -86.4% | [16] -61% | [17] -34.6% | [18] -56% | [19] -8.78% | [20] 5.4%
inactive: [8] 13.6% | [11] 55.6%

CN(C)CCc1cn(C2CCC2)c2cccc(O)c12
inactive: [1] 50% | [2] 46.5% | [3] 94.9% | [4] 68% | [5] 103% | [6] 84.6% | [7] 95% | [8] 56.6% | [9] 24.4% | [10] 79.8% | [11] 86.6% | [12] 84.2% | [13] 93.6% | [14] 74.3% | [15] 68.1% | [16] 45.9% | [17] 22.4% | [18] 31.6% | [20] 76.1%
active: [19] -46.1%

O=C(/C=C/c1ccc(F)cc1)c1nc2ccccc2n1Cc1ccc(F)cc1
inactive: [3] 13.6% | [4] 21.9% | [5] 12.2% | [7] 112% | [11] 56.8% | [12] 14.9% | [13] 22.9%
active: [1] -31.5% | [2] -23.8% | [6] -45.4% | [8] 7.89% | [9] -27.1% | [10] -7.92% | [14] -42.5% | [15] -23.8% | [16] -37.9% | [17] 7.32% | [18] -56.9% | [19] -78.9% | [20] -4.81%

CC(C)N=C([Se])NC(=O)c1cccs1
active: [1] 2.02% | [4] -21.4% | [9] -4.48% | [10] -22.6% | [12] 1.76% | [14] -27% | [17] 1.79%
inactive: [2] 102% | [3] 14.7% | [5] 56% | [6] 47.2% | [7] 36.6% | [8] 29.7% | [11] 83% | [13] 66.3% | [15] 43.7% | [16] 37.4% | [18] 13.3% | [19] 27.6% | [20] 16.7%

CC(C)N=C([Se])NC(=O)c1ccccc1
active: [1] -93.6% | [2] -24.7% | [3] -56.8% | [4] -59.8% | [5] -71.2% | [6] -51.2% | [7] -29.4% | [8] 5.47% | [9] 0.145% | [10] -55.9% | [11] 3.7% | [12] -54.5% | [13] -61% | [14] -11% | [17] -29.1% | [18] 1.38% | [19] -35.5% | [20] -8.34%
inactive: [15] 40.6% | [16] 22.5%

O=C(/C=C/c1ccccc1)c1nc2ccccc2n1Cc1ccc(F)cc1
active: [1] -88.3% | [2] -28.3% | [3] -60.5% | [4] -5.26% | [5] -14.3% | [6] -55% | [8] -23.7% | [9] -38% | [10] -15.1% | [12] -32.9% | [13] -47.5% | [14] -49.6% | [15] -65% | [16] -29.3% | [17] -32.7% | [18] -87.4% | [19] -95.8% | [20] -41.3%
inactive: [7] 106% | [11] 47.7%

O=C(/C=C/c1ccc(Cl)cc1Cl)c1nc2ccccc2n1Cc1ccc(F)cc1
active: [8] -10.2% | [9] -31.1% | [17] 5.98% | [18] 7.22%
inactive: [1] 19.8% | [2] 69.1% | [3] 35.6% | [4] 60.4% | [5] 93.6% | [6] 48.7% | [7] 94.8% | [10] 67.3% | [11] 63.2% | [12] 47% | [13] 31.7% | [14] 42.2% | [15] 24.4% | [16] 43.9% | [19] 27.3% | [20] 53%

CC(=O)Oc1ccccc1C(=O)NC([Se])=NC1CCCCC1
inactive: [6] 20.2% | [7] 16.3% | [8] 28.5% | [9] 27.9% | [15] 33.8% | [18] 21% | [19] 28.1%
active: [1] -11.9% | [2] -6.63% | [3] -59% | [4] -42.7% | [5] -52.9% | [10] -30.3% | [11] -13.3% | [12] -46% | [13] -68.1% | [14] -16.4% | [16] 8.85% | [17] 1.18% | [20] 5.47%

COc1cc(OC)c(S(=O)(=O)N(CCCl)CCCl)cc1C(=O)/C=C/c1ccc(C)cc1
inactive: [1] 14.2% | [2] 83.5% | [3] 89.5% | [4] 53.6% | [5] 106% | [6] 64.9% | [7] 110% | [8] 70.7% | [9] 59.9% | [10] 91.7% | [11] 52.2% | [12] 86.8% | [13] 112% | [14] 63.2% | [15] 93.8% | [16] 79.5% | [17] 63.6% | [18] 58% | [19] 93.6% | [20] 81.1%
